Bioassay records: PubChem, National Center for Advancing Translational Sciences (NCATS)
Rows were chosen to be rich in hits. Some 19% of all compounds tested hit in one or more screens of this group.
DT40 TDP1 no CPT: qHTS for Inhibitors of human tyrosyl-DNA phosphodiesterase 1 (TDP1): qHTS in cells in absence of CPT; DT40 Tdp1-/- hTDP1 cells, no CPT, ATP luminescence, 48 h; Potency, µM (top dose mostly 46.2 µM), inactives show top-dose activity change, negative = growth inhibition, actives largely listed as inhibitors; 15% of 420,000 active; AID 686978, 2013; further: nearly all actives have a fitted effect of over 55% in size
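Growth of hTDP1-complemented DT40 Tdp1-knockout cells is measured by ATP luminescence after at least 48 hr compound exposure at 37 °C, with DMSO substituting for the 20 nM CPT used in the parallel screen.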
HT1080 IDH1KD tx: HT-1080 IDH1 knockdown cell toxicity (counter line); 2% of 360,000 active; HT-1080 IDH1 knockdown viability, ATP luminescence, 48 h; Potency, µM (top dose mostly 46.1 µM), inactives show at the top dose activity, negative = toxicity, usual class: cytotoxic; AID 686971;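 further: 0% = DMSO wells and -100% = cell-free medium wells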
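IDH1KD HT-1080 cells, 750/well, RPMI + 5% FBS; compound pinned after 2 h settling; 48 h, 37 °C; CellTiter-Glo luminescence; % activity normalised to DMSO and no-cell wells; curves fitted, classed by r2 and efficacy.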
KB-V1 cytotox: KB-V1 MDR subline cytotoxicity. KB-V1 MDR cells viability, CellTiter-Glo, 72 h. 3.4% of 400,000 active. Potency, µM (highest dose often 46.1 µM), hits mostly cytotoxic. AID 1347076; further: nearly all actives have a fitted effect of over 60% in size
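KB-V1 MDR subline cells in DMEM (phenol-red free, 10% FBS) exposed to compounds in qHTS concentration series for 72 h at 37 degrees C. Viability read by CellTiter-Glo luminescence; concentration-effect curves fitted after normalization and correction.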
HT1080-NT tox: kills 2HG-producing HT-1080-NT fibrosarcoma cells; Potency, µM (highest dose often 46.1 µM), for the others: top-dose activity, negative = less viability, usual class: cytotoxic; AID 686970; HT-1080-NT fibrosarcoma viability, CellTiter-Glo ATP luminescence, 48 h; 1.6% of 360,000 active;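 further: NT is the 2HG producing partner of a matched IDH1 knockdown line; 0% = DMSO-treated cells and -100% = media-only wells without cells; nearly all actives have a fitted effect of over 55% in size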
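HT-1080-NT fibrosarcoma cells (2HG-overproducing), 750 cells/well in RPMI with 5% FBS, dosed after 2 h and incubated 48 h at 37C. CellTiter-Glo luminescence normalized to DMSO and no-cell wells; concentration-response curves fitted and classed.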
KB-3-1 tox: KB-3-1 parental cell cytotoxicity; Potency, µM (series often up to 46.1 µM), usual class: cytotoxic; AID 1347075; 1.4% of 400,000 active; KB-3-1 viability, CellTiter-Glo ATP luminescence, 72 h; further: nearly all actives have a fitted effect of over 60% in size
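Using CellTiter-Glo luminescence, growth of non-resistant KB-3-1 adenocarcinoma cells is assessed 72 h after pin-tool compound addition at 37 °C. Normalized responses across the concentration series yield fitted curves.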
DT40 TDP1 CPT: growth inhibition of DT40 Tdp1-/-;hTDP1 cells with camptothecin (screen for TDP1 inhibitors). 12% of 420,000 active. Potency, µM (series often up to 46.2 µM), inactives show top-dose activity change, negative = growth inhibition, hits mostly inhibitors. chicken DT40 Tdp1-/-;hTDP1 cells + 20 nM CPT, ATP luminescence, 48 h; further: nearly all actives have a fitted effect of over 55% in size
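Cell growth measured by CellTiter-Glo luminescence after a minimum 48 h, 37 C compound exposure with 20 nM CPT in Tdp1-knockout DT40 cells stably expressing hTDP1, seeded 400/well; qHTS titration format.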
* hit, by the source's call. The call rests on the fitted dose curve; in most records, active means well fitted curve in the direction sought with a large enough effect; inconclusive means small, poorly fitted or top-dose-only effect, or another doubt; inactive means no such curve, though single readings can be large; an effect the other way counts as inactive or inconclusive. Unless noted, on the % scale 0 is the no-effect control and ±100 the full control effect; potency means the concentration at half of the fitted maximal effect.

What do the screens show for `O=C(CCCCCn1c(SCC(=O)c2ccccc2)nc2ccccc2c1=O)NCc1ccco1`?
DT40 TDP1 no CPT: 21µM*; HT1080 IDH1KD tx: -21%; KB-V1 cytotox: inactive; HT1080-NT tox: -22%; KB-3-1 tox: inactive; DT40 TDP1 CPT: 8.2µM*

Results for N#C/C(C(N)=O)=c1/ccc2c(c1)N1C3=C(CCCC3)CC3CCCCC31N=2 (centres undefined) ?
DT40 TDP1 no CPT: 13µM*; HT1080 IDH1KD tx: -3%; KB-V1 cytotox: 23µM*; HT1080-NT tox: -3%; KB-3-1 tox: inconclusive; DT40 TDP1 CPT: 15µM*

What do the screens show for `CC(C)N(Cc1ccccc1)C(=O)Cn1ncc2c3ccccc3n(Cc3ccccc3)c2c1=O`?
DT40 TDP1 no CPT: 18µM*; KB-V1 cytotox: inactive; KB-3-1 tox: inactive; DT40 TDP1 CPT: inconclusive

Results for O=C(NC1CC1)c1ccc(-c2cnc3cccnn23)cc1 ?
DT40 TDP1 no CPT: inconclusive; HT1080 IDH1KD tx: 2%; KB-V1 cytotox: inactive; HT1080-NT tox: -9%; KB-3-1 tox: inactive; DT40 TDP1 CPT: inconclusive

Results for COc1ccc(NC(=O)Cn2cc(S(=O)(=O)N3CCN(c4ccccc4F)CC3)c3ccccc3c2=O)cc1Cl ?
DT40 TDP1 no CPT: -1%; DT40 TDP1 CPT: 4%

How did O=C(COc1ccc(Cl)cc1Cl)NCc1ccco1 do in these assays?
DT40 TDP1 no CPT: -7%; HT1080 IDH1KD tx: 5%; KB-V1 cytotox: inactive; HT1080-NT tox: 11%; KB-3-1 tox: inactive; DT40 TDP1 CPT: -19%

How did CCc1c(N)nc(N)nc1Nc1ccccc1C do in these assays?
DT40 TDP1 no CPT: 16µM*; HT1080 IDH1KD tx: -17%; KB-V1 cytotox: inactive; HT1080-NT tox: 1%; KB-3-1 tox: inactive; DT40 TDP1 CPT: inconclusive

How did O=c1c2sccc2n(Cc2cc(=O)n3cc(Cl)ccc3n2)c(=O)n1-c1ccccc1 do in these assays?
DT40 TDP1 no CPT: -12%; DT40 TDP1 CPT: 1%

Results for Nc1c(N(CCCO)C(=O)CCCN2C(=O)c3cccc4cccc(c34)C2=O)c(=O)[nH]c(=O)n1Cc1ccccc1 ?
DT40 TDP1 no CPT: inconclusive; HT1080 IDH1KD tx: 15%; KB-V1 cytotox: inactive; HT1080-NT tox: 14%; KB-3-1 tox: inactive; DT40 TDP1 CPT: 10µM*

How did O=C(Nc1ccc(Cl)cc1)Nc1cccc(C(=O)O)c1 do in these assays?
DT40 TDP1 no CPT: -7%; HT1080 IDH1KD tx: -2%; KB-V1 cytotox: inactive; HT1080-NT tox: 5%; KB-3-1 tox: inactive; DT40 TDP1 CPT: 4%

Results for C[C@@H]1CN([C@H](C)CO)C(=O)c2cc(NC(=O)Cc3cn(C)c4ccccc34)ccc2O[C@H]1CN(C)S(=O)(=O)c1ccc(F)cc1 ?
DT40 TDP1 no CPT: inconclusive; HT1080 IDH1KD tx: -1%; KB-V1 cytotox: inactive; HT1080-NT tox: -4%; KB-3-1 tox: inactive; DT40 TDP1 CPT: inconclusive

How did CC(C)(C)Cc1c(-c2ccc(F)cc2)nc2ccc(Cl)cn12 do in these assays?
DT40 TDP1 no CPT: 21µM*; HT1080 IDH1KD tx: -11%; KB-V1 cytotox: inactive; HT1080-NT tox: -9%; KB-3-1 tox: inactive; DT40 TDP1 CPT: inconclusive

Results for COCCNC(=O)c1cc2c(c(-c3cccc(-c4cc5ccccc5o4)c3)n1)[C@@H](CCO)N(S(=O)C(C)(C)C)C2 (some centres undefined) ?
DT40 TDP1 no CPT: inconclusive; HT1080 IDH1KD tx: inconclusive; KB-V1 cytotox: inactive; HT1080-NT tox: -12%; KB-3-1 tox: inactive; DT40 TDP1 CPT: 16µM*

What do the screens show for `CCOC(=O)N1CCN(C(=O)c2cc3c(-c4cccc(OC)c4)nn(C)c3s2)CC1`?
DT40 TDP1 no CPT: 23µM*; HT1080 IDH1KD tx: -16%; KB-V1 cytotox: inconclusive; HT1080-NT tox: -9%; KB-3-1 tox: inactive; DT40 TDP1 CPT: inconclusive

Results for CC(CNS(=O)(=O)c1ccc2c(c1)CC(=O)N2C)c1ccccc1 (centres undefined) ?
DT40 TDP1 no CPT: inconclusive; HT1080 IDH1KD tx: -10%; KB-V1 cytotox: inconclusive; HT1080-NT tox: 0%; KB-3-1 tox: inactive; DT40 TDP1 CPT: inconclusive

Results for COc1ccc(C2=Nc3ccccc3C2(O)CCN2C(=O)c3ccccc3C2=O)cc1 (centres undefined) ?
DT40 TDP1 no CPT: -23%; HT1080 IDH1KD tx: 0%; KB-V1 cytotox: inactive; HT1080-NT tox: 8%; KB-3-1 tox: inactive; DT40 TDP1 CPT: -14%

How did COc1ccc2cc(C#N)c(SCC(=O)OCc3ccccc3)nc2c1 do in these assays?
DT40 TDP1 no CPT: -19%; KB-V1 cytotox: inactive; KB-3-1 tox: inconclusive; DT40 TDP1 CPT: -5%

What do the screens show for `COc1ccc(Cl)cc1NC(=O)c1cc2c(=O)n3ccccc3nc2s1`?
DT40 TDP1 no CPT: -13%; DT40 TDP1 CPT: -19%

What do the screens show for `N#Cc1nc(-c2ccc(F)cc2)oc1NCc1ccccc1`?
DT40 TDP1 no CPT: inconclusive; HT1080 IDH1KD tx: -4%; KB-V1 cytotox: inactive; HT1080-NT tox: 5%; KB-3-1 tox: inactive; DT40 TDP1 CPT: inconclusive

Results for Cc1cc2cc(C)c3nnc(SCC(=O)Nc4ccc(S(=O)(=O)N5CCCCC5C)cc4)n3c2cc1C (centres undefined) ?
DT40 TDP1 no CPT: 10µM*; HT1080 IDH1KD tx: 11%; KB-V1 cytotox: inactive; HT1080-NT tox: 10%; KB-3-1 tox: inactive; DT40 TDP1 CPT: inconclusive

Results for CCN(CC#CCC(O)(c1ccccc1)c1ccccc1)C(C)C ?
DT40 TDP1 no CPT: -29%; HT1080 IDH1KD tx: -8%; KB-V1 cytotox: inactive; HT1080-NT tox: 0%; KB-3-1 tox: inactive; DT40 TDP1 CPT: -11%

Results for COc1ccccc1NC(=S)N(CCCN(C)C)Cc1cc2cc3c(cc2[nH]c1=O)OCO3 ?
DT40 TDP1 no CPT: -16%; HT1080 IDH1KD tx: -3%; KB-V1 cytotox: inactive; HT1080-NT tox: -3%; KB-3-1 tox: inactive; DT40 TDP1 CPT: -1%

Results for Cc1nn(CC(=O)OC(C)C(=O)Nc2ccccc2[N+](=O)[O-])c(C)c1[N+](=O)[O-] (centres undefined) ?
DT40 TDP1 no CPT: 0%; HT1080 IDH1KD tx: 7%; KB-V1 cytotox: inactive; HT1080-NT tox: 7%; KB-3-1 tox: inactive; DT40 TDP1 CPT: -11%

How did CCn1c(C(=O)N2CCC(C(=O)NCCCOC)CC2)cc2sccc21 do in these assays?
DT40 TDP1 no CPT: -12%; KB-V1 cytotox: inactive; KB-3-1 tox: inactive; DT40 TDP1 CPT: -21%
